In all, about 43,000 compounds went through this assay and about 830 (1.9%) were called active. Another 30% or so got no clear call; they are omitted. The calls were made as follows: active = clear falling dose curves in both reporters; inconclusive = both reporters move, but less clearly or upward; inactive = either reporter flat; the % is the NLuc reporter signal. The entries come from a sample that favours actives as a whole.
Assay: Cell-based coincidence reporter assay to measure PMP22 gene transcription in S16 Pmp22-F2sN cells - Primary screen
Details: S16 Pmp22-F2sN Schwann cells (luciferase reporters placed in the Pmp22 gene), FLuc/NLuc coincidence luminescence, 24 h; series mostly up to 57.5 µM; activity change, negative = inhibition: at the top concentration
Summary of the method: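 Transcriptional readout in edited S16(c9) cells: two luciferases reported from the Pmp22 locus, measured in turn after 24 h compound incubation.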
% is scaled to controls: 0 for no effect and ±100 for the full control effect; potency is read from the fitted curve at half-maximal effect.

With Cc1cc(F)ccc1NS(=O)(=O)c1ccc(-n2cccn2)cc1 as the compound, how does the Potency read?
Its Potency is 15 µM (active).

With CCC(=O)N1CCc2cc(S(=O)(=O)NC(CC(C)C)C(=O)NCCc3cccc(C)c3)ccc21 (configuration not stated) as the compound, how does the “activity change, negative = inhibition” value read?
Its value is 7.22% (inactive).

With CCC1CCCCN1CCCNC(=O)c1cc2c(Cl)nc3ccccc3c2s1 (configuration not stated) as the compound, how does the Potency read?
The Potency was 17.8 µM (active).

Which “activity change, negative = inhibition” value does the source give for CCc1ccc(NC(=O)c2cc(S(=O)(=O)N3CCCC(C)C3)cn2C)cc1 (configuration not stated) here?
Its value is -12.6% (inactive).

With Cc1cc(C)cc(NC(=O)Cc2csc(C)n2)c1 as the compound, how does the “activity change, negative = inhibition” value read?
Its value is -1.79% (inactive).

For COc1ccc(CCNc2nc(-c3ccc(F)cc3)cc(C(F)(F)F)n2)cc1OC, which “activity change, negative = inhibition” value is on record?
Its value is -5.08% (inactive).

Which Potency does the source give for CCC1=Nc2cc(C(=O)NCCCOC(C)C)ccc2Sc2ccc(C)cc21 here?
The Potency was 8.54 µM (active).

With CCc1ccc(NC(=O)CSc2nc3c([nH]c4ccccc43)c(=O)n2-c2cccc(OC)c2)cc1 as the compound, how does the “activity change, negative = inhibition” value read?
Its value is -1.32% (inactive).

With O=C(NCc1ccccc1Cl)c1cccn1-c1nnc(N2CCCCC2)s1 as the compound, how does the “activity change, negative = inhibition” value read?
Its value is -13.1% (inactive).

For Cc1cccc(-n2c(SCC(N)=O)nc3c(oc4ccccc43)c2=O)c1, which “activity change, negative = inhibition” value is on record?
The value was -13.6% (inactive).

With O=C(c1ccc2c(c1)N(Cc1ccccc1F)C(=O)c1ccccc1S2(=O)=O)N1CCOCC1 as the compound, how does the “activity change, negative = inhibition” value read?
The value was -4.6% (inactive).

Which “activity change, negative = inhibition” value does the source give for Cc1ccccc1CSc1nc2c([nH]c3ccccc32)c(=O)n1C here?
Its value is -13.5% (inactive).

Which Potency does the source give for CCOC(=O)c1ccc(N2C(=O)c3n[nH]c(C)c3C2c2ccc(O)c(OC)c2)cc1 (configuration not stated) here?
Its Potency is 7.51 µM (active).

For Cc1ccc(C(=O)N2c3ncnn3C3(CCCCC3)[C@@H]3CCCC[C@@H]32)cc1, which “activity change, negative = inhibition” value is on record?
Its value is -3.73% (inactive).

For O=C(NCCc1ccccc1)c1ccc2c(c1)N(Cc1ccc(F)cc1)C(=O)c1ccccc1S2(=O)=O, which “activity change, negative = inhibition” value is on record?
Its value is -29% (inactive).

For CC1CCN(CCCNC(=O)CN2C(=O)CSc3ccc(S(=O)(=O)N4CCCCC4)cc32)CC1, which “activity change, negative = inhibition” value is on record?
The value was -33% (inactive).

For Cc1ccccc1NC(=O)CCOc1ccccc1, which “activity change, negative = inhibition” value is on record?
Its value is 3.36% (inactive).

Which “activity change, negative = inhibition” value does the source give for O=C(CSc1nc(=O)n(Cc2cccnc2)c2c1CCC2)Nc1ccc(F)cc1F here?
The value was -25.4% (inactive).

With COc1ccc(C)cc1N(C)C(=O)c1c(C)oc2ncnc(N3CCOCC3)c12 as the compound, how does the “activity change, negative = inhibition” value read?
The value was -13.9% (inactive).

With COc1ccccc1CCNC(=O)c1cccn1-c1nnc(N2CCCCC2)s1 as the compound, how does the “activity change, negative = inhibition” value read?
Its value is -23.5% (inactive).

With Cn1nnnc1SCCCNCc1ccc(Cl)cc1 as the compound, how does the “activity change, negative = inhibition” value read?
Its value is 0.621% (inactive).

Which “activity change, negative = inhibition” value does the source give for Cc1nc2ccc(S(=O)(=O)NC(C(=O)NCc3ccccc3Cl)C(C)C)cc2s1 (configuration not stated) here?
The value was -9.19% (inactive).

Reference: PubChem BioAssay AID1508649 (National Center for Advancing Translational Sciences (NCATS), 2021)
